The record followed here is the supplement of paper PMC10338343.

Test [1] deals with MILI (PIWIL2) piRISC loaded with L1MC piRNA (26 nt). Kind of test: pre-steady-state target cleavage rate (min^-1); guide: L1MC piRNA 5'p-UAACUAAAUACUAUGCAAGCUGUAGG; higher = faster piRNA-guided slicing of the target. To be noted: auxiliary factor: 500 nM mouse GTSF1. In a few lines: (§1)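 Cleave-'n-Seq measured uncleaved targets by sequencing after a transcribed, DNA-blocked target RNA library […] was mixed with 1 nM active affinity-purified piRISC holding one synthetic guide, with or without 500 nM GTSF1 partner protein, at 33 °C in HEPES–potassium acetate buffer for 0–8 or 0–960 min. Counts were normalised to depth and to weakly complementary targets, three trials were pooled, and k3 was capped at 0.0001 min^-1. A burst-and-steady-state fit gave the pre-steady-state cleavage rate.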

Test [2] relates to EfPiwi piRISC loaded with L1MC piRNA (26 nt). Kind of test: pre-steady-state target cleavage rate (min^-1); auxiliary factor: 500 nM Ephydatia muelleri Gtsf1; guide: L1MC piRNA 5'p-UAACUAAAUACUAUGCAAGCUGUAGG; MIWI and MILI are mouse PIWI proteins and EfPiwi is from a freshwater sponge; tags in brackets are library labels; higher = faster piRNA-guided slicing of the target. In a few lines: as §1

± gives the standard deviation.

For the sequence UCCUCCUACAGCUUGCAAAGUAUUAAGUUA, the “pre-steady-state target cleavage rate” value turned out to be 0.0872 ± 0.014 in test [1] and 0.00696 ± 0.0033 in test [2].

UCCUGCUACAGCUUGCAUAGUUUUAAGUUA: the “pre-steady-state target cleavage rate” value in test [1] amounted to 0.0676 ± 0.015; in test [2], 0.00341 ± 0.0017.

For the sequence UCCUCCUACAGCUUGCAUAGUAUUUUCAAA, the “pre-steady-state target cleavage rate” value in test [1] was determined as 0.232 ± 0.044; in test [2] it was 0.00383 ± 0.0027.

For the sequence UCCUCCUACACCUUGCAUACUAUUUAGUUA, the figures for the “pre-steady-state target cleavage rate” value in test [1] and in test [2] were 0.0962 ± 0.025 and 0.00578 ± 0.0029, respectively.

On to UCCUCCUACAGCUUGCAUAGUAAAUUCAAA, for which the “pre-steady-state target cleavage rate” value in test [1] turned out to be 0.125 ± 0.03; in test [2] it was 0.00279 ± 0.0021.

On to UCCUCCUACAGCUUGCAUAGUAAUUAGUAA, for which the results for the “pre-steady-state target cleavage rate” value in test [1] and in test [2] were 0.141 ± 0.021 and 0.0063 ± 0.0029, respectively.

On to UCCUCCUACAGCAUGCAUAGUAUUUACAAA, for which the “pre-steady-state target cleavage rate” value in test [1] turned out to be 0.205 ± 0.037; in test [2], 0.00397 ± 0.0026.

UCCUCCUACAGCUUGCAUAGUAUAAACAAA: the “pre-steady-state target cleavage rate” value came to 0.165 ± 0.043 in test [1] and 0.00398 ± 0.0028 in test [2].

Turning to UCCUGCUUGAGCUUGCAUAGUAUUUAGAAA, the “pre-steady-state target cleavage rate” value in test [1] was found to be 0.148 ± 0.027; in test [2], 0.00479 ± 0.0016.

On to UCCUGCUACAGCUUGCAUAGUAUUUAGGUA, for which the “pre-steady-state target cleavage rate” value is 0.143 ± 0.034 in test [1] and 0.00342 ± 0.0016 in test [2].

Take UCCUGGUACAGCUUGCAUAGUAUUUUCUUA: the “pre-steady-state target cleavage rate” value was 0.0368 ± 0.016 in test [1] and 0.00532 ± 0.0034 in test [2].

Regarding UCCUGCUAGAGCUUGCAUAGUUUUUAGUUA, the “pre-steady-state target cleavage rate” value in test [1] was 0.0598 ± 0.012; in test [2], 0.00419 ± 0.0013.

On to UCCUCCUUCAGCUUGCAUAGAAUUUAGUUA, for which the “pre-steady-state target cleavage rate” value is 0.0772 ± 0.016 in test [1] and 0.00469 ± 0.0021 in test [2].

As to UCCUGCUACACCUUGCAUAGUAUUUUCAAA, the entries for the “pre-steady-state target cleavage rate” value in test [1] and in test [2] were 0.0765 ± 0.028 and 0.00244 ± 0.0022, respectively.

Consider UCCUCCUACAGCUUGCAUACUAUUUACAAA, for which the “pre-steady-state target cleavage rate” value in test [1] is 0.0449 ± 0.012; in test [2] it was 0.0038 ± 0.0031.

As to UCCUCCUAGAGCUUGCAUAGUAUUUACAAA, the figures for the “pre-steady-state target cleavage rate” value in test [1] and in test [2] were 0.0915 ± 0.027 and 0.00252 ± 0.0019, respectively.

As for UCCUGGAUCAGCUUGCAUUGUAUUUAGAUA, the “pre-steady-state target cleavage rate” value in test [1] is 0.103 ± 0.019; in test [2], 0.00276 ± 0.0021.

As to UCCUGGUACUGCUUGCAUAGUAUUUAGUAA, the results for the “pre-steady-state target cleavage rate” value in test [1] and in test [2] were 0.0986 ± 0.018 and 0.00428 ± 0.0018, respectively.

In the case of UCCUGCUACAGCUUGCACUAGUAUUUAGUUA, the “pre-steady-state target cleavage rate” value came out at 0.0609 ± 0.015 in test [1] and 0.00557 ± 0.0023 in test [2].

Take UCCUCCUACAGCUUGCAUAGUAAAUAGUAA: the “pre-steady-state target cleavage rate” value stood at 0.119 ± 0.025 in test [1] and 0.00375 ± 0.0025 in test [2].

For UCCUCGAUCAGCUUGCAUAGUAUUUAGAAA, the “pre-steady-state target cleavage rate” value in test [1] came to 0.115 ± 0.02; in test [2] it was 0.00579 ± 0.0018.

On to UCCUGGAACAGCAUCCAUAGUAUUUAGUUA, for which the “pre-steady-state target cleavage rate” value in test [1] came out at 0.195 ± 0.045; in test [2], 0.0025 ± 0.0021.

With UCCUGGAUGUCCUUGCAUAGUAUUUAGUCA, the “pre-steady-state target cleavage rate” value in test [1] turned out to be 0.0898 ± 0.017; in test [2], 0.00415 ± 0.004.

For UCCUGGAUCAGCUUGCAUAGUAAUUAGAAA, the “pre-steady-state target cleavage rate” value is 0.0807 ± 0.02 in test [1] and 0.00582 ± 0.0028 in test [2].

As to UCCUGCUACAGCUUGCAUAGUAUUAACAAA, the “pre-steady-state target cleavage rate” value in test [1] was 0.0401 ± 0.011; in test [2], 0.00321 ± 0.0023.

As for UCCUGCUACAGCUUGCAUAGAAUUUAGUUA, the “pre-steady-state target cleavage rate” value in test [1] turned out to be 0.0612 ± 0.014; in test [2], 0.00582 ± 0.0022.

In the case of UCCUCCUACAGCUAGCAUAGAAUUUAGUUA, the “pre-steady-state target cleavage rate” value in test [1] came to 0.0602 ± 0.011; in test [2], 0.00325 ± 0.0019.

In the case of UCCUGGAUGAGCUUGGCAUAGUAUUUAGUUA, the “pre-steady-state target cleavage rate” value in test [1] came to 0.224 ± 0.054; in test [2], 0.0123 ± 0.0039.

Regarding UCCUCCUACAGCUUCCAUAGUAUUUACUUA, the “pre-steady-state target cleavage rate” value in test [1] turned out to be 0.0137 ± 0.0064; in test [2], 0.00277 ± 0.0024.

Consider UCCUGGUACAGCUUGCAUAGUAUUAACUUA, for which the “pre-steady-state target cleavage rate” value amounted to 0.0223 ± 0.0097 in test [1] and 0.0032 ± 0.0024 in test [2].

Turning to UCCUCCUACAGCUUGCAUAGUAAUAAGUUA, the “pre-steady-state target cleavage rate” value in test [1] is 0.129 ± 0.021; in test [2], 0.0073 ± 0.004.

For the sequence UCCUGCUACAGCUUGCAAACUAUUUAGUUA, the “pre-steady-state target cleavage rate” value came to 0.048 ± 0.012 in test [1] and 0.00535 ± 0.002 in test [2].

As to UCCUCCUACAGCUUGCAUAGAAUUUACAAA, the “pre-steady-state target cleavage rate” value in test [1] turned out to be 0.0431 ± 0.015; in test [2], 0.00295 ± 0.0029.

UCCUCCUUGAGCUUGCAUAGUAUUUACAAA: the figures for the “pre-steady-state target cleavage rate” value in test [1] and in test [2] were 0.0856 ± 0.023 and 0.00316 ± 0.0022, respectively.

For the sequence UCCUGGAUGUGCUUGCAUAGUAUUUAGCUUA, the “pre-steady-state target cleavage rate” value in test [1] stood at 0.113 ± 0.028; in test [2], 0.00517 ± 0.003.

Consider UCCUGGAAGUGCUUGCAUAGUAUUUAGAAA, for which the “pre-steady-state target cleavage rate” value was 0.00889 ± 0.0052 in test [1] and 0.00379 ± 0.0018 in test [2].

In the case of UCCUCCUACAGCUUGCAUAGUAUAUACUUA, the “pre-steady-state target cleavage rate” value is 0.0976 ± 0.028 in test [1] and 0.00304 ± 0.0025 in test [2].

Take UCCUGGAACAGCUUGCAUAGCAUUUAGUUA: the figures for the “pre-steady-state target cleavage rate” value in test [1] and in test [2] were 0.0886 ± 0.013 and 0.00399 ± 0.0015, respectively.

UCCUGGAUCAGCUUGCAUAGUUAAUAGUUA: the results for the “pre-steady-state target cleavage rate” value in test [1] and in test [2] were 0.017 ± 0.0066 and 0.00344 ± 0.003, respectively.

As for UCCUGGAUGAGCUUGCUUAGUAUUUAGAUA, the “pre-steady-state target cleavage rate” value in test [1] stood at 0.128 ± 0.02; in test [2], 0.00382 ± 0.0029.

For the sequence UCCUCCUAGAGCUUGCAUAGUAUUUUGUUA, the entries for the “pre-steady-state target cleavage rate” value in test [1] and in test [2] were 0.251 ± 0.029 and 0.006 ± 0.0024, respectively.

For the sequence UCCUGGAUGAGCUUGCAUAGUAGUUAGUUA, the “pre-steady-state target cleavage rate” value in test [1] came out at 0.158 ± 0.026; in test [2], 0.00781 ± 0.0027.

For the sequence UCCUGGUACAGCUUGCAUAGUAUUUUGUAA, the “pre-steady-state target cleavage rate” value in test [1] came to 0.03 ± 0.0099; in test [2], 0.00379 ± 0.0027.

Consider UCCUGGAUGUCCUUGCAUAGUAUUUAAUUA, for which the “pre-steady-state target cleavage rate” value in test [1] was found to be 0.0833 ± 0.017; in test [2] it was 0.00439 ± 0.003.

As for UCCUGCUACAGCUUGCAUAGAUUUUAGUAA, the entries for the “pre-steady-state target cleavage rate” value in test [1] and in test [2] were 0.0161 ± 0.0046 and 0.0033 ± 0.0022, respectively.

UCCUCCUACAGCUUGCAUAGUAUUUAGAUUA: the “pre-steady-state target cleavage rate” value in test [1] worked out at 0.122 ± 0.022; in test [2] it was 0.0103 ± 0.0044.

With UCCUGCUACAGCUUGCAUAGUAAAAAGUAA, the “pre-steady-state target cleavage rate” value in test [1] turned out to be 0.0283 ± 0.0099; in test [2] it was 0.00322 ± 0.0027.

On to UCCUGGAUGUCCUUGCAUAGUAUUUAGCUUA, for which the “pre-steady-state target cleavage rate” value in test [1] amounted to 0.0698 ± 0.014; in test [2], 0.0051 ± 0.0028.

As to UCCUGCUACAGCUUGCAUAGUAUUUACAUA, the entries for the “pre-steady-state target cleavage rate” value in test [1] and in test [2] were 0.157 ± 0.041 and 0.0023 ± 0.0023, respectively.

In the case of UCCUGGAAGAGCUUCCAUAGUAUUUAGUUA, the entries for the “pre-steady-state target cleavage rate” value in test [1] and in test [2] were 0.297 ± 0.085 and 0.00329 ± 0.0011, respectively.
